Most compounds without a hit are left out; they make up all but 0.55% or so of the library.
USP1 inh = USP1/UAF1 (human) deubiquitinase inhibition; O94782; Potency, µM (doses to about 57.1 µM), hits mostly inhibitors; AID 743255; recombinant USP1/UAF1, Ub-Rhodamine cleavage fluorescence; 0.23% of 390,000 active; further: nearly all actives have a fitted effect of over 60% in size
Target sequence (O94782 whole entry, looked up): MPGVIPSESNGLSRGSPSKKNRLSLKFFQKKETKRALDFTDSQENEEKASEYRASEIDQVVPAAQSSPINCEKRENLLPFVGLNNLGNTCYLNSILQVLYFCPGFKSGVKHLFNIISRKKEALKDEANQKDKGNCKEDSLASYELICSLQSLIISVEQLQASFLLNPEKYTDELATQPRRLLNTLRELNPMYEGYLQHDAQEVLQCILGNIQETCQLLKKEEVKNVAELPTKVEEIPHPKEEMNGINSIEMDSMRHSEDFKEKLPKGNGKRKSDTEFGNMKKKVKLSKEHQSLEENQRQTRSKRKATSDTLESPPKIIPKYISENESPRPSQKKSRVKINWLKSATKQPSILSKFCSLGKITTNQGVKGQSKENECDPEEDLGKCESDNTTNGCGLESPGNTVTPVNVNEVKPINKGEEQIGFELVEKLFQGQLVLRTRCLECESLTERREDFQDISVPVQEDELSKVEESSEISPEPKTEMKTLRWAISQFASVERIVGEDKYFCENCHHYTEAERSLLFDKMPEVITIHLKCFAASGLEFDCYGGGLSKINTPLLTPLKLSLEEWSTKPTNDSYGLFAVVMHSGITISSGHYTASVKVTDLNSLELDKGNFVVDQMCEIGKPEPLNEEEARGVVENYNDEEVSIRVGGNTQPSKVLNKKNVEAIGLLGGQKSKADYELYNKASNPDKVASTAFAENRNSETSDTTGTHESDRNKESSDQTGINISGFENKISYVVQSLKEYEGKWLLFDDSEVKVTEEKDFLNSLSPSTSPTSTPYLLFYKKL
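High-throughput fluorogenic screen: 1nM USP1/UAF1 complex, Ub-Rho substrate 150nM final, 50mM HEPES pH 7.8 with 0.5mM EDTA, 0.1 mg/ml BSA, 1mM TCEP and 0.01% Tween-20.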
GLP1R cytotox = cytotoxic in the GLP-1 receptor inverse agonist counter-screen. HEK293 cAMP-luciferase reporter cells, luminescence, 24 h. Potency, µM (series often up to 38.3 µM), hits mostly inhibitors. 0.13% of 410,000 active. AID 624418;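 further: loss of luciferase light is scored as toxicity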
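Here, cytotoxicity is scored as loss of luminescence. The MLSMR collection was tested on cells seeded in medium containing 10% Nu serum, with a 24 hr compound exposure preceded by 12 hours of culture.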
EPAC2 antagonist = blocks human EPAC2 exchange factor; EPAC2 GEF exchange of Rap1B-BODIPY-GDP, fluorescence; Potency, µM (series often up to 114 µM), hits mostly inhibitors; Q8WZA2; 0.18% of 360,000 active; further: nearly all actives have a fitted effect of over 45% in size
EPAC2 agonist = activates human EPAC2 exchange factor. Q8WZA2. EPAC2 activation, biochemical qHTS; response scale: 100% = 6.5 mM cAMP response. Potency, µM (titrated, usually from 154 µM), actives largely listed as activators. 0.079% of 360,000 active. AID 720711; further: nearly all actives have a fitted effect of over 50% in size
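Exchange assay: 100 nM EPAC2 with 250 nM Rap1B-BODIPY-GDP and 50 uM GDP. Fluorescence (ex 480/em 540 nm) read every 5 min for 30 min at room temperature. Data normalized to 6.5 mM cAMP as agonist control.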
EPAC1 antag = antagonists of human EPAC1; AID 720709; EPAC1 GEF assay, Rap1b-BODIPY-GDP exchange fluorescence; Potency, µM (doses to about 115 µM), hits mostly inhibitors; 0.14% of 360,000 active; O95398; further: nearly all actives have a fitted effect of over 50% in size
EPAC1 ag = agonists of human EPAC1; EPAC1 agonist qHTS, biochemical assay; response scale: 100% = response to 6.5 mM cAMP; O95398; 0.073% of 360,000 active; Potency, µM (top dose mostly 154 µM), actives largely listed as activators; further: nearly all actives have a fitted effect of over 60% in size
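Normalized to 6.5 mM cAMP, activity reflects EPAC1-catalysed release of BODIPY-GDP from Rap1B, followed kinetically over 30 min at 480 nm excitation, 540 nm emission. Reaction contained 100 nM EPAC1, 250 nM Rap1B-BODIPY-GDP, 50 uM GDP.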
Each line names hits and unclear results; the compound was inactive in the other large screens. The call rests on the fitted dose curve; in most records, active means well fitted curve in the direction sought with a large enough effect; inconclusive means small, poorly fitted or top-dose-only effect, or another doubt; inactive means no such curve, though single readings can be large; an effect the other way counts as inactive or inconclusive.

COc1cc(NC(=O)c2cc3ccccc3o2)c(OC)cc1Cl	none
Cc1cc(C)c(S(=O)(=O)c2ccccc2C)c(SCC(C)C)n1	EPAC2 antagonist inconclusive
CCCSc1nc(C)cc(C)c1S(=O)(=O)c1ccccc1C	EPAC2 antagonist 10µM, EPAC1 antag inconclusive
N=C1CCC(=N)c2c1c(O)c1ccccc1c2O	USP1 inh 25µM, EPAC1 antag inconclusive
COC(=O)c1cc2oc3ccccc3c2n1CC(=O)Nc1cccc(SC)c1	none (no result: EPAC2 antagonist, EPAC2 agonist, EPAC1 antag, EPAC1 ag)
COc1cccc(NC(=O)CN(C)C(=O)CNC(=O)c2ccc(Oc3ccccc3)cc2)c1	EPAC1 ag 63µM
COC(=O)c1ccc(Cn2c(=O)cc(C(F)(F)F)c3c(C)nn(C)c32)cc1	none (no result: EPAC2 antagonist, EPAC2 agonist, EPAC1 antag, EPAC1 ag)
CCc1cc[n+](C2=C([O-])c3ccccc3C(=O)/C2=N\S(=O)(=O)c2cccs2)cc1	USP1 inh 18µM, GLP1R cytotox inconclusive, EPAC1 antag inconclusive
COC(=O)c1ccc(OC)c(-c2c(OC)cc(OC)cc2OC)c1	none
Cc1sc2ncn(CC(=O)NCc3ccco3)c(=O)c2c1-c1ccc(F)cc1	none
CCCCCCN1C=CC=C/C1=C/C=C(C#N)C#N	USP1 inh inconclusive, EPAC1 antag 89µM
O=C(Nc1cnn(Cc2ccc(Cl)cc2Cl)c1)c1noc2c1CCc1ccccc1-2	USP1 inh inconclusive (no result: EPAC2 antagonist, EPAC2 agonist, EPAC1 antag, EPAC1 ag)
O=C1C(=O)c2ccccc2C([O-])=C1[n+]1ccccc1	USP1 inh inconclusive
CNC(=S)N/N=C/c1cc(C)ccc1C	GLP1R cytotox inconclusive
Cc1ccc(S(=O)(=O)Nc2ccc(-c3ccc(N4CCCCCC4)nn3)cc2)cc1C	none (no result: EPAC2 antagonist, EPAC2 agonist, EPAC1 antag, EPAC1 ag)
COc1ccc(-n2c(O)c(/C=N/NS(=O)(=O)c3ccc(C)c([N+](=O)[O-])c3)c3ccccc3c2=O)cc1OC	USP1 inh 25µM
C=CCN1C=CC(=CC=C(C#N)C#N)C=C1	none
COc1ccc(CSc2nc(O)cc(=O)n2CC(C)C)cc1F	none
Cc1cccc(C(=O)Nc2ccc(OCc3cc(=O)n4ccsc4n3)cc2)c1	none (no result: EPAC2 antagonist, EPAC2 agonist, EPAC1 antag, EPAC1 ag)
Cc1ccc(Cn2c(SCC(=O)NCc3ccccc3)nc3ccsc3c2=O)cc1	none (no result: EPAC2 antagonist, EPAC2 agonist, EPAC1 antag, EPAC1 ag)
CN(C)S(=O)(=O)c1ccc(C(=O)OCc2nnc(-c3ccccc3)o2)cc1	none
CCCN1C=CC(=CC=C(C#N)C#N)C=C1	USP1 inh 22µM
COc1cc(OC)c(-c2cc(C(=O)O)ccc2OC)c(OC)c1	EPAC1 antag 89µM
CC(=O)NC(c1ccco1)c1cc(Cl)c2cccnc2c1O (centres undefined)	EPAC2 antagonist inconclusive (no result: USP1 inh, GLP1R cytotox)
COc1cc(Cl)c(C)cc1NC(=O)CSc1cc(Cl)ccc1Cl	EPAC1 antag 25µM
CC(=O)NC(c1ccccc1)c1cc([N+](=O)[O-])c2cccnc2c1O (centres undefined)	GLP1R cytotox inconclusive, EPAC1 antag inconclusive
CC(=O)Nc1ccc(S(=O)(=O)/N=C2\C(=O)c3ccccc3C([O-])=C2n2cc[n+](-c3ccccn3)c2)cc1	USP1 inh 25µM, GLP1R cytotox inconclusive
CC[n+]1ccc(/C=C/c2c[nH]c3ccccc23)cc1	USP1 inh 28µM, EPAC2 agonist 100µM, EPAC1 ag inconclusive
Cc1ccc2[nH]cc(/C=C/c3cc[n+](C)cc3)c2c1	USP1 inh 28µM, EPAC2 agonist inconclusive, EPAC1 ag 100µM
CCNC(=S)N/N=C/c1cc(C)ccc1C	GLP1R cytotox 5.6µM
C#CCn1c(=NC(=O)c2ccc(S(=O)(=O)N3CCc4ccccc4C3)cc2)sc2cc(S(N)(=O)=O)ccc21	GLP1R cytotox 3.5µM
CCOc1c(OC(C)=O)ccc(/C=C/c2ccc3cccc(OC(C)=O)c3n2)c1[N+](=O)[O-]	none
CC1(C(=O)NS(=O)(=O)c2cccc(Cl)c2)CCN1C(=O)Cc1cc(F)ccc1F (centres undefined)	none (no result: USP1 inh)
CN(C)c1ccc(/C=C2\CCC/C(=C\c3ccccc3)C2=O)cc1	USP1 inh 32µM, EPAC2 agonist inconclusive
